Assay outcomes: PubChem BioAssay, National Center for Advancing Translational Sciences (NCATS)
D3 antag = qHTS of D3 Dopamine Receptor Antagonist: qHTS; D3R cells, DiscoveRx beta-arrestin luminescence, antagonist mode; hits give low values; max response, negative = inhibition, %; hit rate 2.5% among 360,000; in the data active = max response below about -50%; inconclusive = no clear call, values can overlap the other calls
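Cells plated overnight at 1500 cells/well, then exposed to library compounds with dopamine controls for 90 minutes at 37 degrees C. DiscoveRx reagent added for 30–60 minutes at room temperature; luminescence read, quantitative HTS format.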
D1 antagonist = Antagonist of Human D 1 Dopamine Receptor: qHTS. D(1A) dopamine receptor (Homo sapiens), P21728. HEK293 TREx D1 cells, calcium flux, dopamine EC80; hits give low values. activity change, negative = inhibition, % at 10 µM. hit rate 3.2% among 360,000; in the data active = activity change below about -30%
Target sequence (P21728 whole entry, looked up): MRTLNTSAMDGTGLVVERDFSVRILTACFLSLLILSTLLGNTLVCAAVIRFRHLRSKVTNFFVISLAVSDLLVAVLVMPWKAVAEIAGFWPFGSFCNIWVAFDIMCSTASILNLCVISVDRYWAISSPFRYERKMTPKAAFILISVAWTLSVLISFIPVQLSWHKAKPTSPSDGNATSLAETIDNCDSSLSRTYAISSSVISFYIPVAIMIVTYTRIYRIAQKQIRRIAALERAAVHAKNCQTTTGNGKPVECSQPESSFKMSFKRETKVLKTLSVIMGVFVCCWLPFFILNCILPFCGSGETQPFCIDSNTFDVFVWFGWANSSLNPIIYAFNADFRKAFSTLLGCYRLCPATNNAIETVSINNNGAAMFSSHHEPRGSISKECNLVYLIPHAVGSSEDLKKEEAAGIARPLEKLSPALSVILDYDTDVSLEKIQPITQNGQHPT
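Inducible Hek293 Trex D1 cells (tetracycline, overnight, 30 C). Calcium dye 30–90 min RT. Antagonist mode: EC80 dopamine added after 180 s compound read.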
D3 ag = qHTS of D3 Dopamine Receptor Agonist: qHTS | AID 652048, 2013 | D3R DiscoveRx beta-arrestin cells, luminescence, 90 min | D(3) dopamine receptor (Homo sapiens), P35462 | hit rate 0.58% among 410,000 | max activation, %; in the data active = max activation above about 30%
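Agonist-mode cell screen: cells plated at 1500/well and incubated overnight at 37 °C, then exposed to library compounds for 90 min at 37 °C. Detection reagent was added for 30–60 min at room temperature, and luminescence was read.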
D1 PAM = Potentiators of Human D1 Dopamine Receptor: qHTS. D(1A) dopamine receptor (Homo sapiens), P21728. HEK293 TREx D1 cells, calcium flux, dopamine EC20 potentiation. potentiation, % at 10 µM. hit rate 0.036% among 360,000; in the data active = potentiation above about 30%
D1 ag = Allosteric Agonists of the Human D1 Dopamine Receptor: qHTS; hit rate 1% among 360,000; HEK293 T-REx D1 cells, calcium flux, agonist mode; D(1A) dopamine receptor (Homo sapiens), P21728; activation, % at 2 µM; AID 504660, 2011; in the data active = activation above about 30%
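Agonism was scored from calcium flux recorded over 180 s (1 read/s) after pintool compound addition, following a 10-cycle baseline. Cells were inducible force-coupled HEK293 TREx D1, plated overnight at 30 C and loaded with no-wash calcium dye.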
Large screens that a line does not name were inactive. Only some compounds are listed: those with a hit (about 6.1% of all), similar ones and a draw of the others.

CC1CC(C)CN(S(=O)(=O)c2ccc3c(c2)CC(C)N3C(=O)C2CC2)C1 (configuration not stated)	D3 antag -110
CCOc1ccccc1NC(=O)c1cc(S(=O)(=O)N2CCOCC2)cn1C	none (no result: D3 antag)
Cn1c(=O)[nH]c(=O)c2c1nc(Br)n2CCSc1nc2ccccc2o1	D3 antag -70
CCOc1ccc(-c2nc3scc(-c4cccs4)c3c(=O)[nH]2)cc1	D1 antagonist -75
Cc1cc[n+](CC(=O)Nc2cc(C(F)(F)F)ccc2Cl)cc1	D3 antag -191.9
COc1ccc(Cl)c(N2CCN(CCCNC(=O)Nc3ccc(C)cc3)CC2)c1	D1 antagonist -60
COc1ccccc1N1CCN(CCN2C(=O)C3CCCCN3C2=O)CC1 (configuration not stated)	D3 antag -79
Cc1occc1C(=O)NNC(=S)Nc1cccc([N+](=O)[O-])c1	D3 antag -109
CN=c1scc(-c2cccs2)n1/N=C/c1ccccc1O	none
CCCCCOC(=O)NCC(O)c1ccccc1 (configuration not stated)	D1 antagonist -34
CCCn1cc(CN2CCN(Cc3ccc(C)o3)C(CCO)C2)c(C)n1 (configuration not stated)	D1 antagonist -35.9
C=CCOC(=O)C1=C(C)NC(SCC(N)=O)=C(C#N)C1c1cccs1 (configuration not stated)	D1 antagonist -45
CCc1nn(CC(=O)NCc2cccc(OC)c2OC)c(=O)c2cc3occc3n12	none (no result: D3 antag)
CCc1ccccc1NC(=O)c1noc2c1CC(C(C)(C)C)CC2 (configuration not stated)	none (no result: D3 antag)
COc1ccc2c(c1)C=C(CN1CCC(CO)(CCc3ccccc3)CC1)CO2	D3 antag -87
CCOC(=O)c1c(-c2ccccc2)csc1NC(=O)c1nc(S(=O)(=O)CC)ncc1Cl	D1 antagonist -47 (no result: D3 antag)
Cc1ccc(NC(=O)C2CCN(C(=O)c3ccco3)CC2)cc1	none
OC1CCN(Cc2cn(Cc3ccccc3)nc2-c2cc3ccccc3o2)CC1	D1 antagonist -31
CCCN(CCC)CCNC(=O)c1cc(-c2ccc(Br)s2)nc2ccccc12	none (no result: D3 antag)
CCN(CC)c1ccc(/C=N/Nc2nc3ccccc3[nH]2)cc1	D3 antag inconclusive, D1 antagonist -62
Cc1ccc(C2(C)NC(=O)N(CC(=O)Nc3c(C)n(C)n(-c4ccccc4)c3=O)C2=O)cc1 (configuration not stated)	none
O=C(N/N=C(\c1ccccc1)c1ccccn1)c1ccccc1Cl	D3 antag inconclusive
O=C(Nc1ccccc1)c1cc(S(=O)(=O)NCc2ccncc2)ccc1Cl	D1 antagonist -32
COc1ccc(CCNc2nccn(-c3ccc(C)c(C)c3)c2=O)cc1OC	D1 antagonist -44.4 (no result: D3 antag)
Cc1cccc(N2CCN(C(=O)c3ccoc3C)CC2)c1C	D3 ag 36
CCCCC(=O)OCC(=O)Nc1cccc(S(=O)(=O)NC2=NCCCCC2)c1	D1 antagonist -32
Cc1ccc(OCC(=O)Nc2ccc([N+](=O)[O-])cc2)cc1	D1 antagonist -38.5
O=[N+]([O-])c1ccc(-[n+]2ccc3ccccc3c2)c([N+](=O)[O-])c1	D3 antag -105.7
CCOc1ccc(C(=O)Nc2ccc(C(=O)OCc3cc(=O)n4nc(CC)sc4n3)cc2)cc1	none (no result: D3 antag)
O=C(COC(=O)c1ccc(O)cc1)NC1CCCC1	none
Cc1ccc(-c2ccc(=O)n(CC(=O)NCCCN3CCCCC3C)n2)cc1 (configuration not stated)	none
O=C(CCCCn1c(=O)c2ccccc2n(CC(=O)Nc2ccc(F)cc2F)c1=O)NCCc1ccccc1	D1 antagonist -38 (no result: D3 antag)
Cc1ccccc1OCC(O)CN1CCN(C)CC1 (configuration not stated)	none
COc1ccccc1OCCn1c(NC(=O)c2ccccc2Cl)nc2ccccc21	none (no result: D3 antag)
Cc1c(NS(=O)(=O)c2ccc(C(=O)NCc3ccc(F)cc3)cc2)c(=O)n(-c2ccccc2)n1C	D1 antagonist -36
